A selection: hits, their analogues and other compounds. The true share with any hit is near 1.5%.
cardiac RTF act: cardiac RTF calcium sensitivity activators, primary screen, biochemical, IANBD-TnC fluorescence, EC20 calcium; Troponin I, cardiac muscle (Homo sapiens) + Troponin T, cardiac muscle (Homo sapiens) + …; AID 493008, 2010; 340,000 compounds, 0.24% hits; IANBD-labeled TnC RTF fluorescence at EC20 calcium; 0% EC20 calcium, 100% full calcium; activation, % at 7.2 µM;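 active = activation above the mean over all tested compounds plus 3 SD, cut at about 30% in these data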;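 note: rise in fluorescence read as greater calcium sensitivity of cardiac thin filaments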
Cardiac RTF inh: cardiac RTF calcium sensitivity inhibitors, primary screen, biochemical, IANBD-TnC fluorescence, EC70 calcium | IANBD-labeled cardiac RTF, Ca2+ fluorescence | AID 493244, 2011 | 340,000 compounds, 0.12% hits | inhibition, % at 7.15 µM | Troponin I, cardiac muscle (Homo sapiens) + Troponin T, cardiac muscle (Homo sapiens) + …;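 active = inhibition above the mean inhibition of all tested compounds plus 3 SD, cut at about 17% in these data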;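 note: assay run at fixed EC70 calcium of 1.6 mM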
CRFBP-R2 agonist: agonists of CRF-BP/CRF-R2 complex, primary screen, cell-based, HEK293, calcium dye fluorescence, uHTS; CRF-binding protein / CRF receptor 2 complex (human); calcium dye fluorescence (FLIPR); percent of saturating CRF peptide response; activation, % at 13.2 µM; 350,000 compounds, 0.46% hits; AID 588473, 2011;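 active = activation of at least 50%, plus an integration ratio under a set limit after plate pattern correction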
TPT1 inh: Candida albicans TPT1 enzyme inhibitors, primary screen, biochemical, fluorescence polarization | 300,000 compounds, 0.81% hits | recombinant caTPT1, FP RNA substrate dephosphorylation | tRNA 2'-phosphotransferase TPT1 (Candida albicans SC5314) | inhibition, % at 5 µM;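 active = inhibition above the mean of all tested compounds plus 3 SD, set per screening campaign, cut at about 24% in these data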
IDE inh: human IDE inhibitors in live cells, primary screen, fluorescence polarization, HEK cells, FAbetaB substrate | FAbetaB cleavage | 320,000 compounds, 0.41% hits | Insulin-degrading enzyme (Homo sapiens), P14735 | inhibition, % at 5.59 µM | AID 434962, 2010;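 active = percent inhibition above the average of all tested compounds plus 3 SD, set per screening campaign, cut at about 16% in these data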;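 note: IDE supplied by intact live HEK cells; FP after avidin binding of uncleaved biotin substrate so inhibition keeps polarization high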
IDE cell activ: human IDE activators in live cells, primary screen, fluorescence polarization, HEK cells, FAbeta-B substrate; Insulin-degrading enzyme (Homo sapiens), P14735; FAbeta-B cleavage; 0% vehicle, 100% cell-free pure enzyme wells; activation, % at 5.96 µM; 340,000 compounds, 0.073% hits;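 active = activation above the mean of all tested compounds plus 3 SD, set per screening campaign, cut at about 17% in these data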
TPT1 inh confirm: Candida albicans TPT1 inhibitors, confirmation, biochemical, fluorescence polarization, triplicate; recombinant caTPT1, RNase T1 coupled; shares compounds with TPT1 inh; 2,400 compounds, 74% hits; inhibition, % at 5 µM;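 active = inhibition above the primary screen limit, the mean inhibition of all tested compounds plus 3 SD, cut at about 25% in these data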
RNase T1 inh: RNase T1 inhibitors, counter-screen for TPT1 inhibitor project, biochemical, fluorescence polarization; 2,400 compounds, 83% hits; shares compounds with TPT1 inh; RNase T1 cleavage, 1536-well; inhibition, % at 5 µM;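 active = inhibition above the solvent-only control well mean plus 3 SD, limit set per screening run, cut at about 23% in these data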;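 note: inhibitors block cleavage so intact labeled substrate keeps polarization high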
Target sequence (P00651 whole entry, looked up): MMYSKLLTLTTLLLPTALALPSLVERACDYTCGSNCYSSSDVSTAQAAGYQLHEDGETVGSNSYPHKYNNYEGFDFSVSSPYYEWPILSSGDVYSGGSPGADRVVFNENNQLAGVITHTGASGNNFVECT
Of the large screens only hits and unclear results are named; the others gave an inactive call (follow-up assays come after a bar, where shown).

COc1ccc(CCNC(=O)c2c[nH]c3ccc(F)cc3c2=O)cc1OC	none
CN(CCOC(=O)CN1C(=O)c2ccccc2C1=O)C1=NS(=O)(=O)c2ccccc21	none (no result: cardiac RTF act, Cardiac RTF inh, CRFBP-R2 agonist, IDE cell activ)
CCOc1ccc(S(=O)(=O)N(CC)CC(=O)NC2CC2)cc1	none
O=C(COC(=O)C1CCN(c2ccc(C(F)(F)F)cn2)CC1)c1ccccc1	none
CC(=O)N(\C=C/C=C/C=C1\Sc2ccccc2C1=O)c1ccccc1	TPT1 inh 58 | TPT1 inh confirm 84 | RNase T1 inh 94
CCOC(=O)N1CCN(/C=C(\C#N)c2nc3ccccc3s2)CC1	TPT1 inh 75.0 | TPT1 inh confirm 43.8 | RNase T1 inh 53.6
COc1ccc(CCn2c(=N)c(C(=O)NC3CCCC3)cc3c(=O)n4ccccc4nc32)cc1OC	TPT1 inh 28 | TPT1 inh confirm 45 | RNase T1 inh 57
O=C(NCCc1ccccc1)c1nc(-c2cccs2)no1	none
Cc1cc(C)c2c(N)c(C(=O)Nc3nccs3)sc2n1	none
CCCCN(C)CC(O)Cn1cc(/C=C/C(=O)c2cccs2)c2ccccc21 (stereo not given)	TPT1 inh 59.2 | TPT1 inh confirm 60.8 | RNase T1 inh 68.3
COC1=C/C(=C/c2c(N)n3c(nc2=O)sc2cc(S(C)(=O)=O)ccc23)C=CC1=O	CRFBP-R2 agonist 96.3, TPT1 inh 54.3 | TPT1 inh confirm 146.5 | RNase T1 inh 143.0
N#Cc1ccccc1Cn1c(=O)n(Cc2ccc(C(=O)NCc3ccco3)cc2)c(=O)c2ccccc21	none
O=C(CN1C(=O)S/C(=C/c2ccc(N3CCOCC3)cc2)C1=O)N1CCOCC1	TPT1 inh 40 | TPT1 inh confirm 61 | RNase T1 inh 73
C=CCN=c1scc(-c2ccco2)n1/N=C/c1ccc(O)c(O)c1O	none
COc1ccc(C(=O)Nc2cc(C(C)=O)c(/C=C/N(C)C)oc2=O)cc1	CRFBP-R2 agonist 155.3, TPT1 inh 114.1 | TPT1 inh confirm 125.4 | RNase T1 inh 129.7
Nc1c(C(=O)O)sc2nc(-c3ccc(F)cc3)cc(-c3ccccc3)c12	TPT1 inh 28.7 | TPT1 inh confirm inactive | RNase T1 inh 21.6
COCCNC(=O)C(=O)N/N=C(\C)CC(=O)Nc1cccnc1	none
COc1cc(C(CC(=O)Nc2ccc(Cl)cn2)N2Cc3ccccc3C2=O)cc(OC)c1OC (stereo not given)	none
CCCN1CCN(S(=O)(=O)c2ccc(-n3cnnn3)cc2)CC1	none
CN1CCN(S(=O)(=O)c2ccc(Sc3nnc(-c4cccs4)n3-c3ccccc3)nc2)CC1	TPT1 inh 34 | TPT1 inh confirm inactive | RNase T1 inh inactive
CCOC(=O)C1C(=O)C=C(c2ccc(C)cc2)CC1c1ccccc1 (stereo not given)	none
O=C(Cc1ccc(Cl)c(Cl)c1)Nc1cccc(S(=O)(=O)N2CCOCC2)c1	TPT1 inh 62 | TPT1 inh confirm inactive | RNase T1 inh inactive
COCCNc1nc(-c2cc(C)n(CCc3ccc(OC)cc3)c2C)cs1	TPT1 inh 48.0 | TPT1 inh confirm inactive | RNase T1 inh inactive
O=C1CN(CC(=O)Nc2cccc(Cl)c2Cl)c2ccccc2N1	TPT1 inh 33.9 | TPT1 inh confirm inactive | RNase T1 inh 23.9
COC(=O)c1c(-c2ccc(C)cc2)csc1NC(=O)c1c(-c2ccccc2)noc1C	none (no result: cardiac RTF act, Cardiac RTF inh, CRFBP-R2 agonist, IDE cell activ)
NC(=O)Cn1c(=O)n(Cc2ccccc2)c(=O)c2cccnc21	none
CCN(CC)c1ccc(C=C2C(=O)OC(C)(C(C)(C)C)OC2=O)cc1 (stereo not given)	TPT1 inh 78 | TPT1 inh confirm 162 | RNase T1 inh 152
COc1ccc(NC(=O)CSc2ccc3nnc(CCNC(=O)c4ccccc4)n3n2)cc1	TPT1 inh 41 | TPT1 inh confirm inactive | RNase T1 inh inactive
CC(NC(=O)/C(C#N)=C/c1ccc([N+](=O)[O-])o1)c1ccccc1 (stereo not given)	none
COc1ccc(OCC(=O)N/N=C(\C)c2cc3ccccc3o2)cc1	TPT1 inh 27 | TPT1 inh confirm inactive | RNase T1 inh 35
Cc1cccc(NC(=O)CN2C(=O)N/C(=C/c3ccc(C)s3)C2=O)c1	TPT1 inh 83 | TPT1 inh confirm 100 | RNase T1 inh 108
O=C(Nc1ccn(-c2ccccc2)n1)c1ccccc1Br	TPT1 inh 33.5 | TPT1 inh confirm inactive | RNase T1 inh inactive
CC1CC/C(=C\c2ccc3c(c2)OCO3)C(=O)/C1=C/c1ccc2c(c1)OCO2 (stereo not given)	TPT1 inh 31 | TPT1 inh confirm inactive | RNase T1 inh inactive
Oc1nc(Nc2cccc(Cl)c2)sc1/C=C1\C=Nc2ccccc21	none
Cc1cccc(NC(=O)CCc2nc3sc4c(c3c(=O)[nH]2)CCCC4)n1	none
Cc1cc(C)c2cc3c(N)c(C(=O)N4CCc5ccccc5C4)sc3nc2c1	TPT1 inh 26 | TPT1 inh confirm inactive | RNase T1 inh 37
Cc1ccc2c(c1)c1nc3ccccc3nc1n2C	none
COc1ccc(OC)c(/C=C2\SC(=S)N(C(C(=O)O)c3ccccc3)C2=O)c1 (stereo not given)	TPT1 inh 65 | TPT1 inh confirm 61 | RNase T1 inh 72
COC(=O)c1c(-c2cccnc2)csc1NC(=O)c1cc(C)on1	TPT1 inh 44.0 | TPT1 inh confirm 50.4 | RNase T1 inh 65.6
COC(=O)[C@]1(C)N[C@H](CN(C)S(=O)(=O)c2ccc(-c3ccccc3)cc2)[C@@H]2C(=O)N(C)C(=O)[C@@H]21	none (no result: TPT1 inh)
O=C1CCCC/C1=C\Nc1ccc(S(=O)(=O)Nc2cnc3ccccc3n2)cc1	TPT1 inh 54.6 | TPT1 inh confirm 32.7 | RNase T1 inh 45.2
COC(=O)c1ccc(/C=N/NC(=O)CC(=O)NCc2cccnc2)cc1	none (no result: cardiac RTF act, Cardiac RTF inh, IDE cell activ)
CC(C)N=C1NN=C(c2cccs2)CS1	none
